G9a block: blocks human histone lysine methyltransferase G9a. Q96KQ7. G9a H3K9 monomethylation, AlphaScreen, 2 h. Potency, µM (top dose mostly 102 µM), hits mostly inhibitors. actives 8.8% (n = 350,000); further: nearly all actives have a fitted effect of over 75% in size
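Compounds were preincubated with 20 nM G9a for 15 min, after which biotinylated H3K9 peptide (500 nM) and SAM (20 uM) started a 2 h room-temperature reaction. Monomethylated product was quantified by antibody-based AlphaScreen chemiluminescence.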
CCT modulator: modulators of cytosolic chaperonin (CCT/TRiC) activity | purified chaperonin ATPase assay, HTRF ADP detection, 30 min | activity change, % (concentration not given with the values), hits read low | actives 0.3% (n = 360,000); in the data active means activity change below about -30%
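ATPase activity: ADP formed was measured by HTRF Transcreener (665/615 nm ratio) after 30 min at 37 deg C with 10 uM ATP. Compounds screened at one 76 uM concentration against 40 or 20 nM TRiC in Tris pH 7.4/KCl/MgCl2/DTT buffer.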
VDR inh: blocks the human vitamin D receptor; P11473; VDR-SRC2-3 peptide fluorescence polarization, 2 h; Potency, µM, most hits filed as inhibitors; actives 0.93% (n = 400,000); AID 504847
Target sequence (P11473 whole entry, looked up): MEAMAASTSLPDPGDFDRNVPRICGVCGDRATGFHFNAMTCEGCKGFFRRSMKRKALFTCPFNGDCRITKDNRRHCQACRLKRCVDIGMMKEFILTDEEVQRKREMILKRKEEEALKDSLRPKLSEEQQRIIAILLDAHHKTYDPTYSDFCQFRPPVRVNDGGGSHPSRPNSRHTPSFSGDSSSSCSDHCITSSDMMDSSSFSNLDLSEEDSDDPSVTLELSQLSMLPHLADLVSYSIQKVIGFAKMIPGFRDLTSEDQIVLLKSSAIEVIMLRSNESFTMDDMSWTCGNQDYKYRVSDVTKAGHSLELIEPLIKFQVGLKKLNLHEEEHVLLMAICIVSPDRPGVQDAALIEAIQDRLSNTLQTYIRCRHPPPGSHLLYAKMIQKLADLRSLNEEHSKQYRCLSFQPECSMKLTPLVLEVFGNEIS
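Fluorescence polarization assay measuring small-molecule disruption of VDR binding to the coregulator peptide SRC2-3. Compounds were pin-transferred (23 nl) into the reagent mix and incubated 2 h at room temperature before reading.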
Mm-Cpn inhibitor: blocks the Methanococcus maripaludis chaperonin Mm-Cpn | purified Mm-Cpn ATPase, ADP Transcreener TR-FRET | Potency, µM (titrated, usually from 76.9 µM), most hits filed as inhibitors | actives 0.031% (n = 330,000) | AID 504842; further: nearly all actives have a fitted effect of over 80% in size
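Reaction buffer contained 30 mM Tris pH 7.4, 100 mM KCl, 5 mM MgCl2 and 1 mM DTT. Mm-CPN (25 nM final) hydrolysed 10 uM ATP over 30 min at 37°C; ADP was read by HTRF.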
PLK1 PBD inh: inhibitors of human PLK1 polo-box domain binding. P53350. Plk1 PBD binding of FITC phosphopeptide, fluorescence polarization. Potency, µM, hits mostly inhibitors. actives 2.8% (n = 360,000). AID 720504; further: series mostly up to about 57 µM; nearly all actives have a fitted effect of over 65% in size
Sfp inh: inhibitors of Bacillus subtilis Sfp phosphopantetheinyl transferase. Potency, µM, hits mostly inhibitors. AID 1490. Biochemical Sfp PPTase activity, qHTS. actives 3.5% (n = 310,000). Q9F4F7;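 further: the enzyme is Sfp with the accession as filed and its product quenches rhodamine fluorescence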
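Step 1, compound plus 15 nM Sfp-PPTase, 15 min, room temperature. Step 2, add rhodamine-CoA (5 uM) and BHQ-2-YbbR (12.5 uM). Step 3, read 525/598 nm fluorescence at 0 and 30 min.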
Large screens that a line does not name were inactive. The list is not random: actives were taken first. Their share in the collection is about 10%. Unless noted, the call rests on the fitted dose curve; in most records, active means well fitted curve in the direction sought with a large enough effect; inconclusive means small, poorly fitted or top-dose-only effect, or another doubt; inactive means no such curve, though single readings can be large; an effect the other way counts as inactive or inconclusive.

O=C(N/N=C/c1cccnc1)C12CC3CC(CC(C3)C1)C2	none
O=C(Nc1cccc2ccccc12)N1CC=C(c2ccccc2)CC1	G9a block 44.7µM
Cc1cc2cc(C(c3nnnn3Cc3ccco3)N3CCc4ccccc4C3)c(=O)[nH]c2cc1C (stereo not drawn)	G9a block inconclusive, Sfp inh 11µM
O=C1C=CC(=O)C2=C1C1c3ccccc3C2c2ccccc21	Sfp inh 3.2µM (no result: G9a block, CCT modulator, VDR inh, Mm-Cpn inhibitor, PLK1 PBD inh)
CC(NC(=O)c1ccc2c(c1)sc1nc(-c3ccccc3)cn12)C12CC3CC(CC(C3)C1)C2 (stereo not drawn)	none (no result: CCT modulator, Mm-Cpn inhibitor, PLK1 PBD inh, Sfp inh)
Cc1ccc(C)c(NC(=O)CSc2sc3c(O)cc(=O)[nH]c3c2C#N)c1	Sfp inh inconclusive
CCC(=O)c1ccc(OCC(=O)OCC(=O)N2CCN(c3ccc(OC)cc3)CC2)cc1	none (no result: Sfp inh)
COc1cc(NC(=O)Cn2c(=O)ccc3cc(S(=O)(=O)N4CCCC4)ccc32)cc(OC)c1	none (no result: CCT modulator, Mm-Cpn inhibitor, PLK1 PBD inh, Sfp inh)
CCN(CC)C(=O)Cn1cc(C(=O)C(=O)N2CCN(c3ccc(OC)cc3)CC2)c2ccccc21	G9a block 50µM
CC1=C(CC(=O)c2ccc(Cl)cc2)C(=O)c2ccccc2C1=O	G9a block inconclusive, PLK1 PBD inh inconclusive, Sfp inh 44.7µM
COC(=O)c1cc(S(=O)(=O)N2CCN(c3ccc(C)cc3C)CC2)cn1C	none (no result: CCT modulator, Mm-Cpn inhibitor, PLK1 PBD inh, Sfp inh)
c1ccc2c(Nc3nc4c(s3)CCCC4)cccc2c1	PLK1 PBD inh inconclusive, Sfp inh 50µM
CCOC(=O)C1=C(C)N(c2ccc(OC)cc2)C(=O)/C1=C\c1cccs1	none
CCOc1ccc(NC(=O)CC2C(=O)N(c3ccccc3)C(=O)N2CCc2ccc(OC)cc2)cc1 (stereo not drawn)	none (no result: CCT modulator, Mm-Cpn inhibitor, PLK1 PBD inh, Sfp inh)
O=C(O)/C=C/C(=O)NCc1cn(-c2ccccc2)nc1-c1cccc(Br)c1	G9a block 35µM
CCN(CC(=O)Nc1ccccc1OC)CC(=O)Nc1c(Cl)ccc(C)c1Cl	none
COc1cccc(O)c1CN1CCCC(C(=O)c2cccc(C(F)(F)F)c2)C1 (stereo not drawn)	Sfp inh 71µM
CC1CCN(S(=O)(=O)CCNC(=O)c2ccccc2)CC1	none (no result: Sfp inh)
O=C(CN1CCOc2ccccc21)NCc1ccc(Cl)cc1	G9a block 50.1µM
O=C(N/C=C/c1ccco1)Nc1cccc(Cl)c1	G9a block 50µM
O=C(O)CCSc1ccccn1	G9a block 14µM, PLK1 PBD inh 13µM, Sfp inh 50µM
COc1cc(C(=O)NCC(=O)N/N=C/c2ccc(-c3ccc([N+](=O)[O-])cc3)o2)cc(OC)c1OC	G9a block 44.7µM
COc1ccc(CNC(=O)c2ccc3c(c2)NC(=O)C(CS(=O)(=O)Cc2ccccc2Cl)N3)cc1 (stereo not drawn)	G9a block 11.2µM (no result: CCT modulator, Mm-Cpn inhibitor, PLK1 PBD inh, Sfp inh)
COc1ccc2c(Sc3ccc(Cl)cc3)c(C(=O)N3CCCCC3)[nH]c2c1	G9a block inconclusive (no result: CCT modulator, Mm-Cpn inhibitor, PLK1 PBD inh, Sfp inh)
CCOC(=O)N1CCC(NC(=O)c2ccc3c(c2)N(Cc2cc(C)ccc2C)C(=O)c2ccccc2S3(=O)=O)CC1	none (no result: CCT modulator, Mm-Cpn inhibitor, PLK1 PBD inh, Sfp inh)
CCC(C)NC(=O)C1CCC(CNS(=O)(=O)c2ccc3c(c2)CC(C)N3C(C)=O)CC1 (stereo not drawn)	VDR inh inconclusive, PLK1 PBD inh 23.8µM
COc1ccc(NC(=S)NCc2ccc(S(N)(=O)=O)cc2)c(OC)c1	G9a block 7.08µM, PLK1 PBD inh inconclusive, Sfp inh 31.6µM
COc1cc2c(cc1OC)C1O[C@](c3ccsc3)(C2)Oc2c1c(=O)oc1ccc(F)cc21	none (no result: CCT modulator, VDR inh, PLK1 PBD inh)
COc1ccc(NC(=O)NC2COc3ccccc3C2)cc1Cl (stereo not drawn)	none (no result: CCT modulator, Mm-Cpn inhibitor, PLK1 PBD inh, Sfp inh)
Cc1ccc(C)c(CNS(=O)(=O)c2ccc3c(c2)C(C)(C)C(=O)N3C)c1	CCT modulator -34.2
O=C(CC1SC(=O)N(c2ccccc2)C1=O)Nc1ccc(Cl)cc1 (stereo not drawn)	G9a block 44.7µM, VDR inh 39.8µM, PLK1 PBD inh 10.6µM
COc1ccc(C2/C(=C(\O)c3ccc4c(c3)CC(C)O4)C(=O)C(=O)N2Cc2cccnc2)c(OC)c1 (stereo not drawn)	G9a block 71µM
COC(=O)c1ccc(NC(=O)CSc2nccn2CCc2ccccc2)cc1	G9a block 35.5µM
COc1ccc(C=C2C=C(C(C)(C)C)C(=O)C(C(C)(C)C)=C2)cc1OC	VDR inh inconclusive, PLK1 PBD inh 29.9µM (no result: G9a block)
CCCOc1ccc(/C=C/C(=O)Nc2ccc([N+](=O)[O-])cc2C)cc1OC	none
O=C(Cc1ccccc1)NCC(=O)Nc1ccccc1Br	none

Assay outcomes deposited in PubChem BioAssay by National Center for Advancing Translational Sciences (NCATS).
